Test results from PubChem BioAssay.
Several values for one entry are separate records, joined by “and”; a condition that tells them apart may be missing. Equal entries are not always repeated. Activity calls are given as the source filed them.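 Rule for the calls, unless noted: active = compounds whose cell count with miR-34 switched on is under 0.7 times the count with it off; inactive = the rest.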

How the values were obtained:
[1] = viability loss with induced miR-34 in A549 – imaging, A549 dox-inducible miR-34, nuclei and caspase counts, primary screen (AID 1347080); details: A549 miR-34 inducible, Hoechst nuclei count, 48 h; note: test concentration not given here
[2] = MELAS cybrid and Rieske KO viability enhancers – cell-based, MELAS cybrids, Rieske KO mouse fibroblasts, CellTiter-Glo, primary screen (AID 1508586;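 active = mean z-score across replicates of 1.96 or higher in either the MELAS or the Rieske mutant cell line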;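 note: test concentration not given here; z relative to plate mean and SD of compound and empty wells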); details: low glucose
[3] = galactose survival enhancers in mitochondrial complex I cybrids – cell-based, galactose medium, ATP luminescence, primary screen (AID 1645843;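 active = z-score of at least 1.8 in each of two replicates, scored against plate mean and spread of sample wells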;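 note: positive z means more ATP and so rescue of galactose-driven cybrid death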); details: complex I mutant cybrid cells, 72 h, stronger effect = higher value
[4] = stronger effect = lower value, cell number ratio, induced over uninduced
[5] = measured here: relative caspase fold change +Dox/-Dox
[6] = measured here: total cells with miR-34 induction, stronger effect = lower value
[7] = measured here: total cells without miR-34 induction
[8] = MELAS cybrid survival, CellTiter-Glo 48 h, stronger effect = higher value
[9] = Rieske KO mouse fibroblast survival, CellTiter-Glo 72 h

SMILES	fold change [1, 4]	fold change [1, 5]	cell count [1, 6]	cell count [1, 7]	z-score [2, 8]	z-score [2, 9]	z-score [3]
CC(=O)C=Cc1cn(C)c2ccccc12	0.824 (inactive)	0.579	7690	9340	1.15 (inactive)	0.123	0.49 (inactive)
CN(C)CCC=C1c2ccccc2COc2ccc(CC(=O)O)cc21	0.912 (inactive) and 0.919 (inactive)	1.41 and 0.942	9480 and 9680	10400 and 10500	-0.314 (inactive)	0.569	1.25 (inactive)
CC1OC(OC2C(CO)OC(OC3C(CO)OC(O)C(O)C3O)C(O)C2O)C(O)C(O)C1NC1C=C(CO)C(O)C(O)C1O (configuration not stated)	0.923 (inactive) and 1.03 (inactive)	1.2 and 0.703	9530 and 7300	10300 and 7090	-0.375 (inactive)	-0.157	0.475 (inactive)
O=C(c1ccnc(Cl)c1)N1CCc2[nH]nc(C3CCC3)c2C1	0.923 (inactive)	0.638	9170	9930	-0.36 (inactive)	0.475	-0.4 (inactive)
Cc1cccc(C)c1OCC(=O)O	0.919 (inactive)	0.272	8740	9510	0.26 (inactive)	0.0496	0.75 (inactive)
Nc1nc2ccccc2c(=O)[nH]1	0.901 (inactive)	0.247	8880	9860	0.855 (inactive)	-0.798	0.65 (inactive)
Cc1nnc(NC(=O)NCC(c2ccccc2)c2ccccc2)s1	0.837 (inactive)	0.947	7790	9310	0.623 (inactive)	1.94	1.01 (inactive)
NCCCNc1ccccc1[N+](=O)[O-]	0.945 (inactive)	0.463	8170	8640	-0.896 (inactive)	0.0452	0.19 (inactive)
Cc1nn(C)cc1-c1ccnc(NCc2nc(Cc3ccccc3)no2)n1	0.883 (inactive)	1.22	8680	9840	-0.288 (inactive)	-0.167	-0.52 (inactive)
O=S(=O)(O)c1cccc2cccc(Nc3ccccc3)c12	0.946 (inactive)	0.486	8990	9500	-0.258 (inactive)	-0.0194	0.715 (inactive)
CCc1cc(CN2CCN(C)C(CCO)C2)on1 (configuration not stated)	0.907 (inactive)	1.26	8690	9580	0.702 (inactive)	-0.294	-0.59 (inactive)
OB(O)c1ccccc1	0.876 (inactive)	0.386	7850	8950	-0.818 (inactive)	0.216	0.615 (inactive)
C=CCNC(=O)c1cccnc1-c1ccc(OC)c2ncccc12	0.914 (inactive)	1.9	9130	9990	-0.163 (inactive)	-0.219	-0.545 (inactive)
COc1ccc(-c2oc3c(CC=C(C)C)c(OC4OC(CO)C(O)C(O)C4O)cc(O)c3c(=O)c2OC2OC(C)C(O)C(O)C2O)cc1 (configuration not stated)	0.929 (inactive) and 0.864 (inactive)	1.15 and 1.26	9660 and 9050	10400 and 10500	-0.309 (inactive)	0.107	0.865 (inactive)
COc1ccc(S(=O)(=O)N2CCN(S(=O)(=O)c3ccc4c(c3)OCCO4)CC2)cc1	0.881 (inactive)	0.373	8270	9390	-0.316 (inactive)	-0.269	0.51 (inactive)
COCC1CCCN(Cc2cccc(-c3nc(-c4cccnc4)cc(=O)[nH]3)c2)C1 (configuration not stated)	0.935 (inactive)	1.11	8420	9010	-0.479 (inactive)	0.644	0.175 (inactive)
O=C(O)C(C(=O)O)c1ccccc1	0.911 (inactive)	0.169	8920	9780	0.44 (inactive)	-0.084	0.49 (inactive)
Oc1ccc(C=Cc2cc(O)cc(O)c2)cc1	2.61 (inactive) and 0.913 (inactive)	1.12 and 0.945	6320 and 7520	2420 and 8230	-0.411 (inactive)	0.338	1.1 (inactive)
COc1cccc(-c2cccc(N)n2)c1F	0.943 (inactive)	0.993	9590	10200	0.104 (inactive)	-0.26	-0.59 (inactive)
Cc1nn(C)cc1-c1ccnc(NC2CCOC(C)(C)C2)n1 (configuration not stated)	0.847 (inactive)	2.06	8460	9990	-0.0523 (inactive)	-0.494	-0.56 (inactive)
CCCCCCCCCCCCCCCC(=O)NCC(=O)O	0.908 (inactive)	1.05	9030	9940	-0.0953 (inactive)	0.105	1.27 (inactive)
Cn1nc(NC(=O)Cn2cc(-c3nccc4occc34)cn2)c2ccccc21	0.83 (inactive)	2.06	7280	8770	0.277 (inactive)	-0.242	-0.345 (inactive)
CC(C)(C)Nc1nc(N)c(C(=O)c2ccccc2)s1	0.899 (inactive)	0.5	6780	7540	3.13 (active)	0.287	0.55 (inactive)

SMILES	fold change [1, 4]	fold change [1, 5]	cell count [1, 6]	cell count [1, 7]	z-score [2, 8]	z-score [2, 9]	z-score [3]
CC(C)C(NC(=O)Cc1c[nH]c2ccccc12)C(=O)O (configuration not stated)	0.857 (inactive)	0.806	8140	9500	-1.19 (inactive)	-0.306	0.47 (inactive)
FC(F)Oc1ccc(-c2nc3c(cnn3Cc3cccs3)[nH]2)cc1	0.844 (inactive)	1.61	6520	7720	-0.426	2.02	1.1 (inactive)
COc1ccc(CN(C)C(=O)Nc2nc(C)n(C)n2)c2cccnc12	0.889 (inactive)	0.916	8870	9980	0.16 (inactive)	-0.562	-0.55 (inactive)
Cc1cc(C)n(CCCNc2ncc(C)c(-c3cnn(C)c3)n2)n1	0.893 (inactive)	1.21	8360	9370	-0.406 (inactive)	0.144	-0.54 (inactive)
O=C(O)COc1cccc2ccccc12	0.847 (inactive)	0.59	7750	9150	-0.276 (inactive)	0.135	0.555 (inactive)
OCCN1CC(O)C(O)C(O)C1CO (configuration not stated)	0.949 (inactive) and 0.938 (inactive)	1.7 and 0.717	10100 and 10300	10600 and 11000	-0.386 (inactive)	0.318	0.805 (inactive)
Cn1nc(C(C)(C)C)cc1NC(=O)Nc1ccc(Cl)cc1	0.806 (inactive)	1.05	7030	8720	1.19 (inactive)	-0.375	0.155 (inactive)
O=C(NN=Cc1cc(Br)c(O)c(Br)c1O)c1cccc(Br)c1	0.911 (inactive)	0.461	2930	3220	1.44 (inactive)	0.907	-2.57 (inactive)
O=C(NCCCc1ccccc1)NC1CCCCC1	0.869 (inactive)	0.557	8240	9480	-0.491 (inactive)	-0.675	0.35 (inactive)
O=C1CN(c2ncnc3nc[nH]c23)CCN1CCc1ccccc1	0.93 (inactive)	1.88	8450	9080	-0.834 (inactive)	-0.816	-0.58 (inactive)
Cc1ccc(S(=O)(=O)NCCCOC(=O)Nc2ccncc2)cc1	0.881 (inactive)	0.547	7920	8990	0.675 (inactive)	-0.0111	-0.675 (inactive)
CN(CCc1ccccn1)C(=O)c1ccc2sc(N)nc2c1	0.88 (inactive)	0.927	8380	9520	0.048 (inactive)	-0.377	-0.435 (inactive)
Fc1ccccc1-c1cc(NCc2ccncc2)n2nccc2n1	1.06 (inactive)	0.296	4240	4020	-1.56 (inactive)	-0.13	0.425 (inactive)
O=C(Cn1nnc(-c2ccccc2)n1)Nc1ccnn1Cc1ccccc1	0.843 (inactive)	1.22	7640	9060	-0.218 (inactive)	-0.596	0.045 (inactive)
NS(=O)(=O)c1ccc(F)cc1	0.896 (inactive)	0.251	9050	10100	0.294 (inactive)	-0.158	0.18 (inactive)
Nc1nc(-c2ccc(O)cc2)cs1	0.871 (inactive)	0.369	7600	8730	-0.885 (inactive)	0.17	0.145 (inactive)
CC(C)n1cc(-c2cc(C(=O)N(C)Cc3cccnc3)c3ccc(F)cc3n2)cn1	0.916 (inactive)	1.28	9850	10700	-0.603 (inactive)	1.43	-0.355 (inactive)
CC(=O)c1sc(Nc2ccccc2)nc1C	0.911 (inactive)	0.648	8310	9120	3.09 (active)	-0.213	0.63 (inactive)
O=C(Cc1noc2ccccc12)NCCOc1cccnc1	0.924 (inactive)	1.95	9890	10700	-0.132 (inactive)	-0.425	-0.56 (inactive)
Cc1nc(CCNC(=O)Nc2nnc(-c3cccs3)s2)sc1C	0.877 (inactive)	1.44	7610	8680	-0.443 (inactive)	-0.248	0.645 (inactive)
CC[C@H](C)[C@H](NC(=O)c1nc2ccccc2c(=O)[nH]1)C(=O)OC	0.844 (inactive)	2.34	7550	8940	0.166 (inactive)	-0.367	-0.31 (inactive)
O=C(O)Cc1cc(=O)[nH]c(=O)[nH]1	0.898 (inactive)	0.239	8760	9760	0.622 (inactive)	-0.242	-0.13 (inactive)
CCCn1ncc(-c2ccnc(NC3CC(C)(C)NC(C)(C)C3)n2)c1C	0.919 (inactive)	0.965	8450	9200	0.278 (inactive)	0.593	0.33 (inactive)
